B1: unnamed (peptide)
chain: YSRKKLPVVLSKMTL
B2: unnamed (peptide)
chain: RRRIAYPFYPFKKLG
B3: unnamed (peptide)
chain: LRWRHKFFLPAIAAI

Target: AgAbp1
Assay: SPOT peptide array binding signal intensity (averaged, normalized) (arbitrary units (background-subtracted, floor 0; scale differs between SH3 domains)); higher = stronger binding of the SH3 domain to the peptide
Method in brief: (§1)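 To measure binding, SH3 domains from four yeast species were fused to GST, expressed in E. coli BL21(DE3) and purified on glutathione Sepharose. Each domain was incubated at 10 μg/ml overnight at 4°C on cellulose membranes with synthetic 15-mer peptides whose cysteines were replaced by serines. Anti-GST antibody, an HRP anti-mouse secondary and luminol were used for detection, and images were quantified with Genespotter. Reported binding signal is normalized, background-subtracted spot intensity averaged over replicates, in arbitrary units that differ between domains.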

Binder | SPOT peptide array binding signal intensity
B1 | 68
B2 | 69
B3 | 73

Target: AgBbc1
Assay: as above
Method in brief: as §1

Binder | SPOT peptide array binding signal intensity
B1 | 21.5
B2 | ≤ 0
B3 | 14.2

Target: AgBem1-D1
Assay: as above
Method in brief: as §1

Binder | SPOT peptide array binding signal intensity
B1 | 45.5
B2 | 22
B3 | 52.5

Target: AgBzz1-D1
Assay: as above
Method in brief: as §1

Binder | SPOT peptide array binding signal intensity
B1 | 82.5
B2 | 32.5
B3 | ≤ 0

Target: AgBzz1-D2
Assay: as above
Method in brief: as §1

Binder | SPOT peptide array binding signal intensity
B1 | 43.5
B2 | 9
B3 | ≤ 0

Target: AgCyk3
Assay: as above
Method in brief: as §1

Binder | SPOT peptide array binding signal intensity
B1 | 3
B2 | 1
B3 | 0.5

Target: AgFus1
Assay: as above
Method in brief: as §1

Binder | SPOT peptide array binding signal intensity
B1 | 109
B2 | 337
B3 | 299

Target: AgHof1
Assay: as above
Method in brief: as §1

Binder | SPOT peptide array binding signal intensity
B1 | 28.8
B2 | 8.75
B3 | 9.38

Target: AgHse1
Assay: as above
Method in brief: as §1

Binder | SPOT peptide array binding signal intensity
B1 | 126
B2 | 914
B3 | 979

Target: AgLsb1
Assay: as above
Method in brief: as §1

Binder | SPOT peptide array binding signal intensity
B1 | 223
B2 | 1.5
B3 | ≤ 0

Target: AgLsb4
Assay: as above
Method in brief: as §1

Binder | SPOT peptide array binding signal intensity
B1 | 12
B2 | 19.5
B3 | 18.8

Target: AgMyo5
Assay: as above
Method in brief: as §1

Binder | SPOT peptide array binding signal intensity
B1 | 3.25
B2 | 1.75
B3 | ≤ 0

Target: AgNbp2
Assay: as above
Method in brief: as §1

Binder | SPOT peptide array binding signal intensity
B1 | 48.5
B2 | 124
B3 | 14.8

Target: AgRvs167
Assay: as above
Method in brief: as §1

Binder | SPOT peptide array binding signal intensity
B1 | 3.5
B2 | 6.5
B3 | 1.17

Target: AgSho1
Assay: as above
Method in brief: as §1

Binder | SPOT peptide array binding signal intensity
B1 | 190
B2 | 79
B3 | 32

Target: AgSla1-D1-D2
Assay: as above
Method in brief: as §1

Binder | SPOT peptide array binding signal intensity
B1 | 57
B2 | 22
B3 | 2.5

Target: AgSla1-D3
Assay: as above
Method in brief: as §1

Binder | SPOT peptide array binding signal intensity
B1 | 14.5
B2 | ≤ 0
B3 | 2.25

Target: CaAbp1-D1
Assay: as above
Method in brief: as §1

Binder | SPOT peptide array binding signal intensity
B1 | 444
B2 | 482
B3 | 312

Target: CaAbp1-D2
Assay: as above
Method in brief: as §1

Binder | SPOT peptide array binding signal intensity
B1 | 126
B2 | 238
B3 | 422

Target: CaBbc1
Assay: as above
Method in brief: as §1

Binder | SPOT peptide array binding signal intensity
B1 | 15.8
B2 | 0.25
B3 | 13

Target: CaBem1-D1
Assay: as above
Method in brief: as §1

Binder | SPOT peptide array binding signal intensity
B1 | 35.5
B2 | 23
B3 | 4.5

Target: CaBzz1-D1
Assay: as above
Method in brief: as §1

Binder | SPOT peptide array binding signal intensity
B1 | 197
B2 | 21
B3 | 23.2

Target: CaBzz1-D2
Assay: as above
Method in brief: as §1

Binder | SPOT peptide array binding signal intensity
B1 | 92.2
B2 | 9.5
B3 | 0.25

Target: CaCyk3
Assay: as above
Method in brief: as §1

Binder | SPOT peptide array binding signal intensity
B1 | 8
B2 | 1
B3 | 1.5

Target: CaFus1
Assay: as above
Method in brief: as §1

Binder | SPOT peptide array binding signal intensity
B1 | 166
B2 | 672
B3 | 728

Target: CaHof1
Assay: as above
Method in brief: as §1

Binder | SPOT peptide array binding signal intensity
B1 | 2
B2 | 0.5
B3 | ≤ 0

Target: CaHse1
Assay: as above
Method in brief: as §1

Binder | SPOT peptide array binding signal intensity
B1 | 17.2
B2 | 47.8
B3 | 28.5

Target: CaLsb1
Assay: as above
Method in brief: as §1

Binder | SPOT peptide array binding signal intensity
B1 | 16
B2 | ≤ 0
B3 | 0.25

Target: CaLsb4
Assay: as above
Method in brief: as §1

Binder | SPOT peptide array binding signal intensity
B1 | 25.5
B2 | 15
B3 | 2.5

Target: CaMyo5
Assay: as above
Method in brief: as §1

Binder | SPOT peptide array binding signal intensity
B1 | 4.75
B2 | 0.25
B3 | 4

Target: CaNbp2
Assay: as above
Method in brief: as §1

Binder | SPOT peptide array binding signal intensity
B1 | 143
B2 | 565
B3 | 116

Target: CaRvs167
Assay: as above
Method in brief: as §1

Binder | SPOT peptide array binding signal intensity
B1 | 16.7
B2 | 13.3
B3 | 12.8

Target: CaRvs167-3
Assay: as above
Method in brief: as §1

Binder | SPOT peptide array binding signal intensity
B1 | 11.5
B2 | 62.5
B3 | 24

Target: CaSho1
Assay: as above
Method in brief: as §1

Binder | SPOT peptide array binding signal intensity
B1 | 131
B2 | 486
B3 | 228

Target: CaSla1-D1-D2
Assay: as above
Method in brief: as §1

Binder | SPOT peptide array binding signal intensity
B1 | 264
B2 | ≤ 0
B3 | ≤ 0

Target: CaSla1-D3
Assay: as above
Method in brief: as §1

Binder | SPOT peptide array binding signal intensity
B1 | 131
B2 | 2.5
B3 | 3.12

Target: ScAbp1
Assay: as above
Method in brief: as §1

Binder | SPOT peptide array binding signal intensity
B1 | 108
B2 | 103
B3 | 53.5

Target: ScBbc1
Assay: as above
Method in brief: as §1

Binder | SPOT peptide array binding signal intensity
B1 | 11
B2 | ≤ 0
B3 | 0.875

Target: ScBem1-D1
Assay: as above
Method in brief: as §1

Binder | SPOT peptide array binding signal intensity
B1 | 31
B2 | 16
B3 | 9.5

Target: ScBzz1-D1
Assay: as above
Method in brief: as §1

Binder | SPOT peptide array binding signal intensity
B1 | 67.5
B2 | 6
B3 | 4.5

Target: ScBzz1-D2
Assay: as above
Method in brief: as §1

Binder | SPOT peptide array binding signal intensity
B1 | 75
B2 | 14
B3 | 14.2

Target: ScCyk3
Assay: as above
Method in brief: as §1

Binder | SPOT peptide array binding signal intensity
B1 | 9
B2 | 38.5
B3 | 18.5

Target: ScFus1
Assay: as above
Method in brief: as §1

Binder | SPOT peptide array binding signal intensity
B1 | 108
B2 | 230
B3 | 209

Target: ScHof1
Assay: as above
Method in brief: as §1

Binder | SPOT peptide array binding signal intensity
B1 | 4.5
B2 | 0.5
B3 | 1.25

Target: ScHse1
Assay: as above
Method in brief: as §1

Binder | SPOT peptide array binding signal intensity
B1 | 370
B2 | 1700
B3 | 1040

Target: ScLsb1
Assay: as above
Method in brief: as §1

Binder | SPOT peptide array binding signal intensity
B1 | 191
B2 | 3.5
B3 | 0.25

Target: ScLsb2
Assay: as above
Method in brief: as §1

Binder | SPOT peptide array binding signal intensity
B1 | 1100
B2 | 4
B3 | ≤ 0

Target: ScLsb3
Assay: as above
Method in brief: as §1

Binder | SPOT peptide array binding signal intensity
B1 | 24.5
B2 | 104
B3 | ≤ 0

Target: ScLsb4
Assay: as above
Method in brief: as §1

Binder | SPOT peptide array binding signal intensity
B1 | 12.5
B2 | 11
B3 | 4.25

Target: ScMyo3
Assay: as above
Method in brief: as §1

Binder | SPOT peptide array binding signal intensity
B1 | 6
B2 | 4
B3 | ≤ 0

Target: ScMyo5
Assay: as above
Method in brief: as §1

Binder | SPOT peptide array binding signal intensity
B1 | 6
B2 | ≤ 0
B3 | ≤ 0

Target: ScNbp2
Assay: as above
Method in brief: as §1

Binder | SPOT peptide array binding signal intensity
B1 | 95
B2 | 173
B3 | 20.2

Target: ScPex13
Assay: as above
Method in brief: as §1

Binder | SPOT peptide array binding signal intensity
B1 | 150
B2 | 0.5
B3 | ≤ 0

Target: ScRvs167
Assay: as above
Method in brief: as §1

Binder | SPOT peptide array binding signal intensity
B1 | 8.33
B2 | 13.3
B3 | 1.5

Target: ScSho1
Assay: as above
Method in brief: as §1

Binder | SPOT peptide array binding signal intensity
B1 | 2450
B2 | 606
B3 | 759

Target: ScSla1-D1-D2
Assay: as above
Method in brief: as §1

Binder | SPOT peptide array binding signal intensity
B1 | 300
B2 | ≤ 0
B3 | ≤ 0

Target: ScSla1-D3
Assay: as above
Method in brief: as §1

Binder | SPOT peptide array binding signal intensity
B1 | 53.2
B2 | ≤ 0
B3 | ≤ 0

Target: SpAbp1-D1
Assay: as above
Method in brief: as §1

Binder | SPOT peptide array binding signal intensity
B1 | 243
B2 | 155
B3 | 166

Target: SpBbc1
Assay: as above
Method in brief: as §1

Binder | SPOT peptide array binding signal intensity
B1 | 3
B2 | 1
B3 | 1.75

Target: SpBzz1-D1
Assay: as above
Method in brief: as §1

Binder | SPOT peptide array binding signal intensity
B1 | 137
B2 | 37
B3 | ≤ 0

Target: SpBzz1-D2
Assay: as above
Method in brief: as §1

Binder | SPOT peptide array binding signal intensity
B2 | ≤ 0
B3 | ≤ 0

Target: SpCyk3
Assay: as above
Method in brief: as §1

Binder | SPOT peptide array binding signal intensity
B2 | ≤ 0
B3 | 1

Target: SpHof1
Assay: as above
Method in brief: as §1

Binder | SPOT peptide array binding signal intensity
B2 | 37.5
B3 | 33.1

Target: SpHof1-2
Assay: as above
Method in brief: as §1

Binder | SPOT peptide array binding signal intensity
B2 | 12.5
B3 | 2.25

Target: SpHof1-3
Assay: as above
Method in brief: as §1

Binder | SPOT peptide array binding signal intensity
B2 | 225
B3 | 830

Target: SpHse1
Assay: as above
Method in brief: as §1

Binder | SPOT peptide array binding signal intensity
B2 | 745
B3 | 667

Target: SpLsb1
Assay: as above
Method in brief: as §1

Binder | SPOT peptide array binding signal intensity
B2 | 1.5
B3 | ≤ 0

Target: SpLsb4
Assay: as above
Method in brief: as §1

Binder | SPOT peptide array binding signal intensity
B2 | 47
B3 | 21.2

Target: SpMyo1
Assay: as above
Method in brief: as §1

Binder | SPOT peptide array binding signal intensity
B2 | 2.5
B3 | ≤ 0

Target: SpNbp2
Assay: as above
Method in brief: as §1

Binder | SPOT peptide array binding signal intensity
B2 | 394
B3 | 41.8

Target: SpPex13
Assay: as above
Method in brief: as §1

Binder | SPOT peptide array binding signal intensity
B2 | 5.5
B3 | 6.25

Target: SpRvs167
Assay: as above
Method in brief: as §1

Binder | SPOT peptide array binding signal intensity
B2 | 7.33
B3 | 1

Target: SpSla1-D1-D2
Assay: as above
Method in brief: as §1

Binder | SPOT peptide array binding signal intensity
B2 | ≤ 0
B3 | 2

Target: SpSla1-D3
Assay: as above
Method in brief: as §1

Binder | SPOT peptide array binding signal intensity
B2 | 1.5
B3 | ≤ 0

From the supplement of paper PMC4466140
